Test results from PMC7862700, “An all-to-all approach to the identification of sequence-specific readers for epigenetic DNA modifications on cytosine”.

What was measured:
Assay in all cases: DAPPL (digital affinity profiling via proximity ligation, sequencing); 10 mM Tris-HCl pH 7.5, 50 mM NaCl, 1 mM DTT, 4% glycerol, room temperature, 30 min; GST-TFs on glutathione beads, 16-mer random dsDNA library, 0.1% formaldehyde crosslink after washing; high values mean tight binding
FLI1 = target: T1, FLI1 (Homo sapiens, UniProt Q01543 1-452); settings: protein: recombinant; tags: N-terminal GST; dsDNA, one strand shown
T1 sequence: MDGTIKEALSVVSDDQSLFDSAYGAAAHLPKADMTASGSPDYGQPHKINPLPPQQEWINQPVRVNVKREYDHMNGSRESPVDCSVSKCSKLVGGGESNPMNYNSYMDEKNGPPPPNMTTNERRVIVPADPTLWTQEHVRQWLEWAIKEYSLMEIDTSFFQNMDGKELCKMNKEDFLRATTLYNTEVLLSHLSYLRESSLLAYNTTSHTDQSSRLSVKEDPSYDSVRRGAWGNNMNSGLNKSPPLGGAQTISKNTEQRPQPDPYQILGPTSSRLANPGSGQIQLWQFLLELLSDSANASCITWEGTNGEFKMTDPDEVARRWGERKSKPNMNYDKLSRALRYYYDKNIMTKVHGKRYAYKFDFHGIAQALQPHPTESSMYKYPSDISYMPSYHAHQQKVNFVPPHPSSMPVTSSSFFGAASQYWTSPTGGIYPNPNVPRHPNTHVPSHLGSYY
Outline: (§1)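 Pools were built from human transcription factors expressed in yeast as GST fusions, captured on glutathione beads and DNA-barcoded, along with a tag-only sample. Incubation with 200 nmole of a 16-mer random double-stranded DNA library lasted 30 min at room temperature in Tris/NaCl/DTT/glycerol buffer, and was followed by washing, 0.1% formaldehyde crosslinking, proximity ligation, PCR amplification and Illumina NextSeq500 sequencing. Binding signal is the quotient of each hexamer's read frequency for a factor and its frequency for the tag-only sample.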

ELK1 = target: T2, ELK1 (Homo sapiens, UniProt P19419 1-428); settings: protein: recombinant; tags: N-terminal GST; dsDNA, one strand shown
T2 sequence: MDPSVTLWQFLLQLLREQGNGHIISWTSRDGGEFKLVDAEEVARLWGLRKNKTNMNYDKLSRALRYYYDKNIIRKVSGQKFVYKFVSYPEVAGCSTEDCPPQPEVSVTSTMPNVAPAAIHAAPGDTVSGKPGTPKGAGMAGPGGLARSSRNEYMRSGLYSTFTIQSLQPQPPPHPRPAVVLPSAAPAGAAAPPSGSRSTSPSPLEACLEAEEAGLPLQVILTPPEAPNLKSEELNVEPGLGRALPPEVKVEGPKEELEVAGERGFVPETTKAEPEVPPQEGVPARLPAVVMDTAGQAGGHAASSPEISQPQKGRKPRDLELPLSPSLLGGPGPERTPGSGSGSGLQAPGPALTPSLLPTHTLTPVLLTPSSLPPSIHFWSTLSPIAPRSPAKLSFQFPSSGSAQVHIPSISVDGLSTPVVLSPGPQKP
Outline: as §1

GABPA = target: T3, GABPA (Homo sapiens, UniProt Q06546 1-454); settings: protein: recombinant; tags: N-terminal GST; dsDNA, one strand shown
T3 sequence: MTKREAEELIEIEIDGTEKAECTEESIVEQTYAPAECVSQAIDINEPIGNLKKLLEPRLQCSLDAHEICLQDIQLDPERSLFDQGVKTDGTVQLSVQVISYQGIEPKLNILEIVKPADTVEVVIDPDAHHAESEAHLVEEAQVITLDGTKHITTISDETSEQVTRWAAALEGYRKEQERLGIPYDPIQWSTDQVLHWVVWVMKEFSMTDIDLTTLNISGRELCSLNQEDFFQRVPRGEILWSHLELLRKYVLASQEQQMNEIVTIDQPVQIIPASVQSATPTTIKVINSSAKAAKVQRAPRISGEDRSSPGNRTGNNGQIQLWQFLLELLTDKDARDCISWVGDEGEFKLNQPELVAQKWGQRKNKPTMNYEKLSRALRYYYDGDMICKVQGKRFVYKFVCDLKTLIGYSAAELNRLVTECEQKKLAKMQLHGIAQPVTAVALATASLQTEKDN
Outline: as §1

ERG = target: T4, ERG (Homo sapiens, UniProt P11308 1-479); settings: protein: recombinant; tags: N-terminal GST; dsDNA, one strand shown
T4 sequence: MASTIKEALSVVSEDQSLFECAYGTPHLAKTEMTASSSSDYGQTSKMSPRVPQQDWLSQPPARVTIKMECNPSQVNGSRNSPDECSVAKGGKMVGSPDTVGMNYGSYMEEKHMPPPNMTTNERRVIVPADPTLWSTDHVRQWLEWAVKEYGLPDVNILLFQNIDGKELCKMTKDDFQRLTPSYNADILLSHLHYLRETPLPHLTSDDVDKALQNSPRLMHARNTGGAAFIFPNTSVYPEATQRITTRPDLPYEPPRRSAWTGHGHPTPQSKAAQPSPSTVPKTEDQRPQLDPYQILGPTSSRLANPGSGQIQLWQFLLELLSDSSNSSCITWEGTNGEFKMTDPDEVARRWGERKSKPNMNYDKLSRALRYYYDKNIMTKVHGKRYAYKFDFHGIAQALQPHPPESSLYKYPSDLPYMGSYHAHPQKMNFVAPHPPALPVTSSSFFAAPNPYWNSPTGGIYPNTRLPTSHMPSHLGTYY
Outline: as §1

ELF1 = ELF1 (Homo sapiens, UniProt P32519 1-619); settings: protein: recombinant; tags: N-terminal GST; dsDNA, one strand shown
Sequence of ELF1 (P32519 whole entry): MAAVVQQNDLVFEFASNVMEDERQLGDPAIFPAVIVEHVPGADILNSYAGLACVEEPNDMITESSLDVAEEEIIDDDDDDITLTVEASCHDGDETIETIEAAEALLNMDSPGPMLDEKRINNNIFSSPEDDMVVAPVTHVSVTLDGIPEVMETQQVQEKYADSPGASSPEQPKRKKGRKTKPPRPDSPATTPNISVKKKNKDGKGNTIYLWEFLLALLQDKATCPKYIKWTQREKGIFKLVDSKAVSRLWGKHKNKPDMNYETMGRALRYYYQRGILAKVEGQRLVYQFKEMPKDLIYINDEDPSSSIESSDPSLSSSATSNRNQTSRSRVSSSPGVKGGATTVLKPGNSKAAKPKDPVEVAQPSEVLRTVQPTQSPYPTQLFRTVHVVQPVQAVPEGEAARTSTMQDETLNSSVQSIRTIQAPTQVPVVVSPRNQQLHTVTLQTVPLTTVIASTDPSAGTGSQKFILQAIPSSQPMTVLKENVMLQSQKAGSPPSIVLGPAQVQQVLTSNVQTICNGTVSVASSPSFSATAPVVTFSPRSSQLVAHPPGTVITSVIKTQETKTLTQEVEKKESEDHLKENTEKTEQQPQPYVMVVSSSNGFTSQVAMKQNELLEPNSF
Outline: as §1

EHF = target: T5, EHF (Homo sapiens, UniProt Q9NZC4 1-300); settings: protein: recombinant; tags: N-terminal GST; dsDNA, one strand shown
T5 sequence: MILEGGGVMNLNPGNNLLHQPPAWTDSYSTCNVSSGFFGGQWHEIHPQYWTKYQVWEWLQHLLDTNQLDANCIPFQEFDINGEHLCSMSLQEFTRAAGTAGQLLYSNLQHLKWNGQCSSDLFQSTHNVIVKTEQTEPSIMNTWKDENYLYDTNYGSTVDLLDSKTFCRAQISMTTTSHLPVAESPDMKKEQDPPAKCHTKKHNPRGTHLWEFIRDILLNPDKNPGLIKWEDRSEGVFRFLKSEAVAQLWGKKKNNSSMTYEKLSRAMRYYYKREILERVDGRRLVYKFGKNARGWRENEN
Outline: as §1

SPI1 = SPI1 (Homo sapiens, UniProt P17947 1-270); settings: protein: recombinant; tags: N-terminal GST; dsDNA, one strand shown
Outline: as §1

SPIB = SPIB (Homo sapiens, UniProt Q01892 1-262); settings: protein: recombinant; tags: N-terminal GST; dsDNA, one strand shown
Sequence of SPIB (Q01892 whole entry): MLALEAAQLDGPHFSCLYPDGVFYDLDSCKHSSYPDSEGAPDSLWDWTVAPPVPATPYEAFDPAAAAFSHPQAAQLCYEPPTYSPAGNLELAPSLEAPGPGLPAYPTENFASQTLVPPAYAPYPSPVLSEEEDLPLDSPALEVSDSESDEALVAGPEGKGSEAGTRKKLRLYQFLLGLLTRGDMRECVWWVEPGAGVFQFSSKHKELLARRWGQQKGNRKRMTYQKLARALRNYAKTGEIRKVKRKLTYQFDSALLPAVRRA
Outline: as §1

ELK3 = target: T6, ELK3 (Homo sapiens, UniProt P41970 1-407); settings: protein: recombinant; tags: N-terminal GST; dsDNA, one strand shown
T6 sequence: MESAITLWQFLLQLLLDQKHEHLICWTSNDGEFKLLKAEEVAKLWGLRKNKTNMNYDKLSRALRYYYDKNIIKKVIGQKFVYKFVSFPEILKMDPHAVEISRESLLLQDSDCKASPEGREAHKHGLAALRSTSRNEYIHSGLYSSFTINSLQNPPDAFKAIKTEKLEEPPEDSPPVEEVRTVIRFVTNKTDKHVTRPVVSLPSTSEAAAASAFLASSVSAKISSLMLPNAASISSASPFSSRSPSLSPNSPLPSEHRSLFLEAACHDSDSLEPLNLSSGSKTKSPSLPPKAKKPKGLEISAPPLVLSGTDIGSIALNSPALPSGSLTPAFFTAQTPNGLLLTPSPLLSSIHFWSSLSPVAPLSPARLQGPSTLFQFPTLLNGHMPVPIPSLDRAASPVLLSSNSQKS
Outline: as §1

FEV = target: T7, FEV (Homo sapiens, UniProt Q99581 1-238); settings: protein: recombinant; tags: N-terminal GST; dsDNA, one strand shown
T7 sequence: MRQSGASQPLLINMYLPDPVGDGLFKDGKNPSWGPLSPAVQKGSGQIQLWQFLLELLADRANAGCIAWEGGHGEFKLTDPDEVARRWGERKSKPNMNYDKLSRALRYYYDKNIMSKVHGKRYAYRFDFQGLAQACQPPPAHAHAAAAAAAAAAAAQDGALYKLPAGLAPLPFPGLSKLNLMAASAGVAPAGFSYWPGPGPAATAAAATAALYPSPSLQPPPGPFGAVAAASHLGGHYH
Outline: as §1

ETV5 = ETV5 (Homo sapiens, UniProt P41161 1-510); settings: protein: recombinant; tags: N-terminal GST; dsDNA, one strand shown
Sequence of ETV5 (P41161 whole entry): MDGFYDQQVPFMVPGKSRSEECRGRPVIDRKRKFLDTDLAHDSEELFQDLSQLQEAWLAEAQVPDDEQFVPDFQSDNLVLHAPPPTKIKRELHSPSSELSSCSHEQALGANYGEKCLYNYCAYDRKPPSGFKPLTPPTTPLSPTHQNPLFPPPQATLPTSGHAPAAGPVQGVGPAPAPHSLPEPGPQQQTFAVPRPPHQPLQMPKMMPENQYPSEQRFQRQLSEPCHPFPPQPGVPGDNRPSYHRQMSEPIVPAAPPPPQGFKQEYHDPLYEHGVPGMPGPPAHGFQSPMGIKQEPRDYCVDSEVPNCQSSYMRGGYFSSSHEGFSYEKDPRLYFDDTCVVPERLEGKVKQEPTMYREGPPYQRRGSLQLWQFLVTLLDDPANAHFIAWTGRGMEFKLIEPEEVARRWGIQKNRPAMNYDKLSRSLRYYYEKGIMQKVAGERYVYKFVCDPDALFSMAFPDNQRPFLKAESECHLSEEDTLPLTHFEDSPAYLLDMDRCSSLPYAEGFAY
Outline: as §1

HSF1 = HSF1 (Homo sapiens, UniProt Q00613 1-529); settings: protein: recombinant; tags: N-terminal GST; chain copies: 3; dsDNA, one strand shown
Sequence of HSF1 (Q00613 whole entry): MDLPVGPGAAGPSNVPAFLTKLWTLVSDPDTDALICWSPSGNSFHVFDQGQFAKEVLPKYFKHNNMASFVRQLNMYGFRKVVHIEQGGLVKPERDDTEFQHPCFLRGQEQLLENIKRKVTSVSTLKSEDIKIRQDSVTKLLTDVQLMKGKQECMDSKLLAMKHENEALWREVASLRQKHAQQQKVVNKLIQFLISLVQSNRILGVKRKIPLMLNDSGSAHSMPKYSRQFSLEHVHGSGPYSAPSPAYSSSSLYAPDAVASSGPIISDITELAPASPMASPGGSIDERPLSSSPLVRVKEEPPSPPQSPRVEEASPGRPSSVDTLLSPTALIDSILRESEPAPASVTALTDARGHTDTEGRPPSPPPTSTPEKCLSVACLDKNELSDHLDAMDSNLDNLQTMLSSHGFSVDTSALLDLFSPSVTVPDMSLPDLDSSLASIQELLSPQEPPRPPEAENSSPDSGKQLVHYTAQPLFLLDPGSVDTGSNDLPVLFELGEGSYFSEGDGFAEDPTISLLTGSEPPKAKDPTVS
Outline: as §1

SPIC = target: T8, SPIC (Homo sapiens, UniProt Q8N5J4 1-248); settings: protein: recombinant; tags: N-terminal GST; dsDNA, one strand shown
T8 sequence: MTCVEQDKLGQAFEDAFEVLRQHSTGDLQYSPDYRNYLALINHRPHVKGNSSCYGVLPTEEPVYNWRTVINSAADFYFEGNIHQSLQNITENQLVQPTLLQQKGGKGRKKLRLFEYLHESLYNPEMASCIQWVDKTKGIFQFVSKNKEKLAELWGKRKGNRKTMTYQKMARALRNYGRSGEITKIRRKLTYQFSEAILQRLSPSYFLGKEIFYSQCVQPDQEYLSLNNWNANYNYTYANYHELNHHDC
Outline: as §1

ELF4 = ELF4 (Homo sapiens, UniProt Q99607 1-663); settings: protein: recombinant; tags: N-terminal GST; dsDNA, one strand shown
Sequence of ELF4 (Q99607 whole entry): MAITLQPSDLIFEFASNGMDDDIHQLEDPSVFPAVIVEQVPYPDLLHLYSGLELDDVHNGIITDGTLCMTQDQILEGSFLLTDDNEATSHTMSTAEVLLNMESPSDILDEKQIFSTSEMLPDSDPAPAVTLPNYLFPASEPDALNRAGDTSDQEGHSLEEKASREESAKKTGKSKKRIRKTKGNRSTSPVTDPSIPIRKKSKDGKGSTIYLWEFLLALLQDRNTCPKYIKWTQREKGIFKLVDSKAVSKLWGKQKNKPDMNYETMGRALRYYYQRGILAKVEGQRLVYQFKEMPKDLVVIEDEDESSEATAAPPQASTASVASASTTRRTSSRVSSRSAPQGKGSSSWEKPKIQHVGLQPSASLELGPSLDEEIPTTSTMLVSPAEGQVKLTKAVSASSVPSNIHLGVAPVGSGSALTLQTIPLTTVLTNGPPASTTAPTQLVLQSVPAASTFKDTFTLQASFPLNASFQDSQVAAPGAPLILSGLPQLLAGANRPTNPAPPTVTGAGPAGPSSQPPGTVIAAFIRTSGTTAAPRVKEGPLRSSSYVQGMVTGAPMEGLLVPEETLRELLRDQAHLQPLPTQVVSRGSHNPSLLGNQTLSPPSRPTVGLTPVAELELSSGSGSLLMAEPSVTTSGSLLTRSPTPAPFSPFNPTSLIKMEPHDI
Outline: as §1

ELK4 = target: T9, ELK4 (Homo sapiens, UniProt P28324-2 1-405); settings: protein: recombinant; tags: N-terminal GST; dsDNA, one strand shown
T9 sequence: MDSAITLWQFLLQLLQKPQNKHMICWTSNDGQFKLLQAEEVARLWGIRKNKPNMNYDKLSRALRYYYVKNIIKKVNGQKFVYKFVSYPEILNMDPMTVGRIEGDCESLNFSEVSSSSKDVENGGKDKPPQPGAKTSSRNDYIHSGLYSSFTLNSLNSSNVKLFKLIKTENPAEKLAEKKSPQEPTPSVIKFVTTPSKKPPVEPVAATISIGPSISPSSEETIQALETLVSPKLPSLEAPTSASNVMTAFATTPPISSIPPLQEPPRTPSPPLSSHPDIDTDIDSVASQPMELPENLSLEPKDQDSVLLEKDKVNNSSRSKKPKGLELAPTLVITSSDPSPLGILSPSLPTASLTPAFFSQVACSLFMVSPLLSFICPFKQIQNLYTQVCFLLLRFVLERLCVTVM
Outline: as §1

ETV2 = target: T10, ETV2 (Homo sapiens, UniProt O00321 1-342); settings: protein: recombinant; tags: N-terminal GST; dsDNA, one strand shown
T10 sequence: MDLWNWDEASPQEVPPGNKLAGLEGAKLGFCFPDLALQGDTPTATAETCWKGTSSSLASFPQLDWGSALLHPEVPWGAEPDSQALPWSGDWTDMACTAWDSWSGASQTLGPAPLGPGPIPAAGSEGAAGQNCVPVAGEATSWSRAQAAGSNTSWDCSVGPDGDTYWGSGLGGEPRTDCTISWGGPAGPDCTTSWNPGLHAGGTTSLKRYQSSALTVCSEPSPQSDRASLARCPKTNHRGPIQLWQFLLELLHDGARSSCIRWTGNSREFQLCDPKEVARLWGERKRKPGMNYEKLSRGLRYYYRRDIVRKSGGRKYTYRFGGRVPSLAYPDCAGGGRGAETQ
Outline: as §1

ELF3 = target: T11, ELF3 (Homo sapiens, UniProt P78545 1-371); settings: protein: recombinant; tags: N-terminal GST; dsDNA, one strand shown
T11 sequence: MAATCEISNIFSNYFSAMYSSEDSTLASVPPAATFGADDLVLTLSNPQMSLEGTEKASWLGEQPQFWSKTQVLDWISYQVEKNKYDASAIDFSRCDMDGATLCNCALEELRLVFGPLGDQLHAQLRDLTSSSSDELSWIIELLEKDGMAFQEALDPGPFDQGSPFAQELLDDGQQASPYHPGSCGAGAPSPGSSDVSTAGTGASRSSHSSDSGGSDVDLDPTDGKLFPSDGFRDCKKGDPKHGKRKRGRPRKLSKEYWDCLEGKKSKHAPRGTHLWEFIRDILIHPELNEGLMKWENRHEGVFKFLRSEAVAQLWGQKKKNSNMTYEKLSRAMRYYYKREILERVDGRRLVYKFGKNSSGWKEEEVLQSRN
Outline: as §1

CRX = CRX (Homo sapiens, UniProt O43186 1-299); settings: protein: recombinant; tags: N-terminal GST; dsDNA, one strand shown
Sequence of CRX (O43186 whole entry): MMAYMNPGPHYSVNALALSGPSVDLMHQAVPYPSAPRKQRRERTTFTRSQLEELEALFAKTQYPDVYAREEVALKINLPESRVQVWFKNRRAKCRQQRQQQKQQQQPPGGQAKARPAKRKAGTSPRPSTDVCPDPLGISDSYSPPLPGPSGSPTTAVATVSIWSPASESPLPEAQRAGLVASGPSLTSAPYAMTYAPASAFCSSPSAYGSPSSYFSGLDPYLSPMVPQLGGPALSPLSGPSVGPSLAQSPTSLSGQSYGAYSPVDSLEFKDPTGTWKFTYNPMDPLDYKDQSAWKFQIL
Outline: as §1

ETV1 = ETV1 (Homo sapiens, UniProt P50549 1-477); settings: protein: recombinant; tags: N-terminal GST; dsDNA, one strand shown
Sequence of ETV1 (P50549 whole entry): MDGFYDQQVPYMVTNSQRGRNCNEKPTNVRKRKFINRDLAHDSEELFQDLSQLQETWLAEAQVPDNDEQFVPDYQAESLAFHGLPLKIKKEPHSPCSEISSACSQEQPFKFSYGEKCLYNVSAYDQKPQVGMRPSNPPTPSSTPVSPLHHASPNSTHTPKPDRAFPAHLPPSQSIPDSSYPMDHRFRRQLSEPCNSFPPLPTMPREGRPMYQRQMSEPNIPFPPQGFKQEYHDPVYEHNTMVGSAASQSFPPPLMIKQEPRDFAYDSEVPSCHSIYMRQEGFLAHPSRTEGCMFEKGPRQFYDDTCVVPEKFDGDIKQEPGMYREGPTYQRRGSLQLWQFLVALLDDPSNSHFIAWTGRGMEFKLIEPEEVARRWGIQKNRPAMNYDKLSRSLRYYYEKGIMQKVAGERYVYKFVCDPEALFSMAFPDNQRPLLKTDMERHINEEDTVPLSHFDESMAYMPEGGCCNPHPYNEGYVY
Outline: as §1

GCAAAT
binding signal (FLI1): 1.05 fold enrichment (6-mer frequency, TF over GST control)
binding signal (ELK1): 1.04 fold enrichment (6-mer frequency, TF over GST control)
binding signal (GABPA): 1.04 fold enrichment (6-mer frequency, TF over GST control)
binding signal (ERG): 1.18 fold enrichment (6-mer frequency, TF over GST control)
binding signal (ELF1): 1.11 fold enrichment (6-mer frequency, TF over GST control)
binding signal (EHF): 1.03 fold enrichment (6-mer frequency, TF over GST control)
binding signal (SPI1): 1.02 fold enrichment (6-mer frequency, TF over GST control)
binding signal (SPIB): 1.14 fold enrichment (6-mer frequency, TF over GST control)
binding signal (ELK3): 1.01 fold enrichment (6-mer frequency, TF over GST control)
binding signal (FEV): 1.08 fold enrichment (6-mer frequency, TF over GST control)
binding signal (ETV5): 1.1 fold enrichment (6-mer frequency, TF over GST control)
binding signal (HSF1): 1.08 fold enrichment (6-mer frequency, TF over GST control)
binding signal (SPIC): 1.17 fold enrichment (6-mer frequency, TF over GST control)
binding signal (ELF4): 1.04 fold enrichment (6-mer frequency, TF over GST control)
binding signal (ELK4): 1.02 fold enrichment (6-mer frequency, TF over GST control)
binding signal (ETV2): 1.06 fold enrichment (6-mer frequency, TF over GST control)
binding signal (ELF3): 1.17 fold enrichment (6-mer frequency, TF over GST control)
binding signal (CRX): 1.08 fold enrichment (6-mer frequency, TF over GST control)
binding signal (ETV1): 1.11 fold enrichment (6-mer frequency, TF over GST control)
